# Out of some 68,000 compounds screened, about 2,700 (4%) showed an effect of 50% or more. Only a selection was taken, and strong results are over-represented in it overall.
# Test system: Plasmodium berghei
# Assay: Screen against P. berghei liver stage (PbLuc), transformed with Luciferase, at 2uM
# Assay type: functional, HepG2
# Conditions: tested at 2 uM
row,Compound,INHIBITION
1,Cn1c2c(ccc1=O)CC(NC(=O)c1ccsc1)CC2 (configuration not stated),0.57%
2,Cc1cnn(CC2CCCCN2C(=O)CN(C)C2CC2)c1 (configuration not stated),21.31%
3,CN(C)c1ncc(CNC2CC(=O)N(CCc3cccc(Cl)c3)C2)s1 (configuration not stated),35.26%
4,CNC(=O)C1(N2CCC[C@H]2C(=O)NC2CCCCC2)CCOCC1,20.87%
5,CS(=O)(=O)N[C@@H]1CCN(Cc2nccs2)[C@H]1Cc1ccncc1,-11.68%
6,COCCCN1CCCN(C(C)C(=O)Nc2cccc(I)c2)CC1 (configuration not stated),42.76%
7,CCCN1CCCC2(CCN(S(=O)(=O)c3cc(C)nn3CC)C2)C1=O (configuration not stated),57.75%
8,CNc1nc(C2CCCN(C(=O)C(C)(C)OC)C2)nc2c1CN(C)CC2 (configuration not stated),-11.02%
9,O=C(NCC1CCCN1Cc1ccccc1)NCC1(O)CCC1 (configuration not stated),-19.78%
10,O=C(CCc1nc(C2CC2)no1)c1ccc(F)c(F)c1,-44.84%
11,O=C(c1cc2c(s1)CCCC2)N1CCCC1Cn1cccn1 (configuration not stated),1.61%
12,Cn1ccnc1CN1CCCN(C(=O)c2ccc3[nH]nnc3c2)CC1,-56.99%
13,Cc1noc([C@H]2C[C@H]3OCC[C@H]3N(S(C)(=O)=O)C2)n1,25.58%
14,CCCC1CCCN(Cc2csc(-c3ncccn3)n2)CC1 (configuration not stated),33.5%
15,CCC(C)Oc1cc(C(=O)Nc2nc(C)ns2)ccn1 (configuration not stated),52.98%
16,COCc1nc2nc(O)c3c(n2n1)NC(=O)CC3c1ccc(SC)cc1 (configuration not stated),-19.97%
17,O=S(=O)(CCNC1CCc2ncnn2C1)c1ccccc1 (configuration not stated),11.18%
18,Cc1nnsc1C(=O)NCc1nn(C)c2c1COCC2,-1.74%
19,CN(CC(F)(F)F)C(=O)CN1CCC(c2cc3ccccc3[nH]2)CC1,-17.18%
20,c1cnc(N2C[C@H]3CCN(CCN4CCCC4)C[C@H]3C2)cn1,-27.22%
21,Cc1nn(C)cc1C1=NS(=O)(=O)N(C)C(C(=O)Nc2ccc(Cl)cc2)=C1,-13.02%
22,CCCS(=O)(=O)N1CCC(n2nc(-c3cc(C)oc3C)ccc2=O)CC1,-17.72%

row,Compound,INHIBITION
1,CC(=O)N1CCc2[nH]cnc2C12CCN(C(=O)Cc1cccs1)CC2,63.14%
2,Cc1cc(C)nc(C2CCN(C(=O)CCn3ncc4ccccc43)C2)n1 (configuration not stated),30.73%
3,Cc1cc(C)n(CC2CCCN2CCS(C)(=O)=O)n1 (configuration not stated),-6.16%
4,COc1ccc(C(=O)C2CCCN(c3cnccn3)C2)c(C)c1 (configuration not stated),16.87%
5,O=C(c1ccccc1)N1C[C@H]2CC[C@@H](C1)N(S(=O)(=O)c1cccnc1)C2,-23.58%
6,CC(C)C(=O)N1CCC2(CC1)NC(=O)[C@H]1CN(Cc3cccnc3)C[C@H]12,37.54%
7,O=C(CCN1CCCCO1)N1CCC(CO)(CCc2ccccc2)CC1,12.56%
8,CC(C)c1nn(C)c(Cl)c1CNCc1ccc2c(c1)OCO2,35.65%
9,COc1cc(CN2CCCC2)ccc1Oc1ncccc1C(F)(F)F,43.1%
10,Cc1nc(CN2C(=O)CC[C@@H]3[C@H]2CCN3C(=O)c2ccccn2)cs1,3.46%
11,CN1CCC(c2cccc(NCc3nccn3C)n2)CC1,29.25%
12,Cc1cccc(NC(=O)[C@@H]2CCCN2CC(=O)Nc2ccccc2)n1,-32.35%
13,CCc1nn(-c2cc(Oc3cc(C)ccc3C)nc(C)n2)c(N)c1C#N,16.91%
14,CC(C)Nc1cc(N2CCC(n3cc(C4CC4)nn3)CC2)ncn1,-46.8%
15,CN(CCCNC(=O)CN1CCS(=O)(=O)CC1)c1ccccc1,-20.29%
16,CN(C)C(=O)c1ccccc1NC(=O)N[C@@H]1c2ccccc2C[C@@H]1O,42.32%
17,c1ccc(CCN2CCOC(Cn3cccn3)C2)nc1 (configuration not stated),23.71%
18,Cc1ccc(CN(CCCn2ccnc2)Cc2cc(F)ccc2F)s1,20.71%
19,O=C1CC(N2CCN(c3ccccc3O)CC2)C(=O)N1Cc1cccs1 (configuration not stated),19.62%
20,O=C(C1=CCCC1)N1C[C@H](OCc2cccnc2)[C@H]2OCCC[C@H]21,31.46%
21,O=C(c1cscn1)N1C[C@H]2CCCC(OCc3cccnc3)[C@H]2C1 (some centres not stated),-16.41%
22,CN(C(=O)c1ncn2c1CN(C)S(=O)(=O)c1ccccc1-2)C1CC1,60%

row,Compound,INHIBITION
1,NC(=O)c1cc(-c2cccc(C(=O)O)c2)cs1,67.28%
2,CC1CCN(CCCNC(=O)NC(C)c2nncn2C)CC1 (configuration not stated),6.3%
3,Cc1cc(Cc2ccccc2)cc(C2CCCNC2)n1 (configuration not stated),-24.98%
4,Cc1occc1C(=O)N1CCOCC2(CCN(C3CCOCC3)C2)C1 (configuration not stated),30.46%
5,Cc1ccc(CN(C)C(=O)CN2CCCC(Cn3cncn3)C2)cc1 (configuration not stated),10.4%
6,Cc1noc(CN(C)c2nc(-c3ccco3)nc3c2CCN(C)CC3)n1,18.14%
7,CCc1nc(C)c(C(=O)NCC2COc3cc(OC)ccc3C2)o1 (configuration not stated),76.56%
8,CCn1nc(C)c(CNCCn2cc(C)cn2)c1C,-0.98%
9,c1coc(CN2CCC(c3ccc4c(c3)OCO4)CC2)c1,-8.85%
10,O=C(c1ccnnc1)N1CCC2(CCN(c3ccsc3)C2=O)C1 (configuration not stated),-12.06%
11,Cc1nc(C)c(CN2CCOC[C@H](Oc3ccc(S(C)(=O)=O)cc3)C2)s1,-40.15%
12,CCS(=O)(=O)c1ncc(CN(C)Cc2ccccc2OC)n1CCOC,60.74%
13,CN(C)C(=O)c1cnc(-c2ccc3c(c2)OCO3)s1,-197.6%
14,COc1ccccc1N1CCN(C(=O)c2ccoc2)CC1,-2.44%
15,CC(C)CN1CCC2(CCN(CC3CC3)CC2)C1=O,16.25%
16,Cc1nn(C)c(C)c1C1CCCN1Cc1nc(-c2cccs2)no1 (configuration not stated),45.83%
17,COc1nc2ccccc2cc1C1CC(=O)Nc2n[nH]c(C3CCC3)c21 (configuration not stated),13.51%
18,CCS(=O)(=O)N1CCC2(CN(Cc3ccc(C)o3)C2)C1,54.23%
19,Cc1ccc2oc([C@H]3CCN(Cc4ccccc4)C3)nc2c1,45.22%
20,Cc1nn(CCC#N)c(C)c1CCC(=O)N(C)C,-57.94%
21,CCc1cc(NCC(N)=O)nc(N2CCCCC2)n1,55.18%
22,O=C(NCCn1cccc1)C1CCN(C2CCCCC2)CC1,10.72%

row,Compound,INHIBITION
1,CCCc1cc(NCCCC2CCOC2)n2nccc2n1 (configuration not stated),26.35%
2,COc1cccc(-c2noc3c2CN(c2nc(C)ncc2C)CC3)c1,36.28%
3,C=C(C)COc1cccc(CN(CC)Cc2noc(C)n2)c1,36.28%
4,c1csc(CN2CC(c3nc(-c4cnccn4)no3)C2)c1,26.54%
5,COCCN1CCCC(O)(CN2CCN(Cc3ccncc3)CC2)C1=O (configuration not stated),15.73%
6,C[C@@H]1CN(C(=O)c2ccsc2)C[C@]12CCN(c1ccsc1)C2=O,-1.79%
7,O=C(COc1coc(CN2CCOCC2)cc1=O)Nc1ccc(Cl)cc1,16.49%
8,C[C@@H]1CN(c2nc3c(cc2C(N)=O)CCC3)CC[C@@]1(O)C1CCC1,2.79%
9,CC(NC(=O)c1ccoc1)C(=O)N(C)Cc1ccsc1 (configuration not stated),-56.89%
10,CC(O)CC(C)(C)CNC(=O)NCc1cccc(-n2cncn2)c1 (configuration not stated),1.22%
11,O=C(N1CCCC1)N1CCN(CC2CC2)c2ncccc2C1,-3.08%
12,CNc1cc2c(nn1)CCN(C(=O)c1cc(C)n(C3CC3)c1C)C2,26.06%
13,COc1ccccc1-n1nc(C(C)C)nc1Cc1nnc(N)s1,49.32%
14,O=C1CCC2(CCCN(CCc3ccccc3)C2)N1Cc1cccnc1 (configuration not stated),42.18%
15,Cc1ccoc1C(=O)NC1CCN(Cc2cccc3ccccc23)CC1,3.48%
16,CCc1[nH]ncc1C(=O)N1CCCC(n2cccn2)C1 (configuration not stated),2.7%
17,COc1ccc2cc(-c3n[nH]cc3CN3CCSCC3)ccc2c1,30.34%
18,COC(=O)C(C)NC(=O)CSCc1nc(O)c2cc(C(C)C)sc2n1 (configuration not stated),52.08%
19,CN(CCO)CC1COCCN1C(=O)CCC1CCCC1 (configuration not stated),69.06%
20,CC(C)(C)c1coc([C@@H]2COCCN2Cc2c[nH]c3ccccc23)n1,27.44%
21,CCc1ccc(CN(C)Cc2nc(COc3ccccc3)no2)nc1,64.2%
22,CN1CC(=O)N(c2ccccc2)CC12CCN(CCO)C2 (configuration not stated),65.73%

row,Compound,INHIBITION
1,CCC(C)NC(=O)Nc1ccc(CN2CCOC2=O)cc1 (configuration not stated),-5.28%
2,CCn1ccnc1CN(C)c1nc(-c2ccc(Cl)cc2)nc2c1CNC2,5.28%
3,Cc1ocnc1C(=O)N(C)[C@@H]1CC[C@@H](n2ccnc2C)[C@@H]1O,-12.75%
4,O=C(NCC(=O)N1CCCC1)c1nc(Cc2c(Cl)cccc2Cl)no1,57.4%
5,CS(=O)(=O)N1C[C@H]2CC[C@@H](C1)N(Cc1ccc3nsnc3c1)C2,6.3%
6,CCN(CC)C(CNC(=O)c1ccc(-n2cncn2)cc1)c1ccsc1 (configuration not stated),-12.13%
7,CC(C)C(=O)NCCCn1ncc2c(Cl)cccc21,-7.01%
8,OC1(Cn2ccc3ncccc32)CCN(Cc2ccccc2F)CC1,22.81%
9,Cc1nnc(NC(=O)CN2CCCC2c2noc(C3CC3)n2)s1 (configuration not stated),-32.11%
10,CCN(CC)CCNC(=O)c1nn(CC)cc1Cl,54.07%
11,COc1cccc(CN2CCC3(COCc4cnc(N(C)C)nc43)C2)c1 (configuration not stated),23.93%
12,CN(Cc1ncnn1C)C(=O)CCCn1ccc2cc(Cl)ccc21,57.23%
13,CCC(=O)N1CCCC(C(=O)c2cnn(-c3ccc(F)cc3)c2N)C1 (configuration not stated),-4.78%
14,CCc1nc(CN2CCCC(NCc3cc(C)no3)C2)no1 (configuration not stated),-2.1%
15,Cc1cc(C(=O)NCCc2cn3nc(C)sc3n2)c(C)o1,55.66%
16,CS(=O)(=O)CCN(Cc1cccc(O)c1)C1CCC(O)CC1 (configuration not stated),50.4%
17,CCOc1ccccc1CNCC1CCN(CC(C)O)CC1 (configuration not stated),21.43%
18,CC(=O)N1CCN(C(=O)CN2CCCC2c2c(C)nn(C)c2C)CC1 (configuration not stated),60.6%
19,NC(=O)c1ccc(N2CCN(Cc3c(Cl)cncc3Cl)CC2)nc1,-20.93%
